“And” between values parts separate entries of the source, which are not always exact repeats. Equal values may be shown once. Unmarked numbers belong to inactive results. Records with an inconclusive call do not appear. The source made the active and inactive calls. Unless noted, calls follow the shape of the dose curve; as a rule, active = well fitted cell-killing curve with a large enough effect; inconclusive = small, poorly fitted or top-dose-only effect; inactive = flat fitted curve, though single readings scatter.

Assay [1] in a line: Cell Viability - BJ (AID 421; calls by dose curve;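 also: potency is read from the fitted curve at half-maximal effect; cells exposed to compound for 40 hours at 37 °C before readout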). As to conditions: BJ fibroblast viability, qHTS. An outline of the steps:
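Cytotoxicity as drop in intracellular ATP (CellTiter-Glo, 20 min RT) after 40 hr compound exposure of BJ fibroblasts at 37 °C. Titrations scaled between DMSO and 100 uM tamoxifen, Hill-fitted for AC50.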
For orientation: Quantitative high-throughput screening tests each substance at several concentrations.

The nature of assay [2]: Cell Viability - Jurkat (AID 426;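 active = dose-dependent loss of cell ATP signal giving a full or clear fitted curve, ranked by lower potency value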;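 also: potency is read from the fitted curve at half-maximal effect; cells exposed to compound for 40 hours at 37 °C before ATP read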). As to conditions: qHTS. In a few lines:
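Cells of the human T-cell leukemia line Jurkat (E6-1) are seeded at 5000 per well, treated with compound across a concentration range for 40 hours at 37 °C, then lysed with CellTiter-Glo; luminescence reports ATP.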

A short description of assay [3]: Cell Viability - Hek293 (AID 427;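 active = compounds whose dose-response curve shows a full or clear partial loss of cell viability, called from curve shape rather than a numeric limit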;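 also: potency is read from the fitted curve at half-maximal effect; cells exposed to compound for 40 hours at 37 °C before reading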). As to conditions: qHTS. An outline of the steps: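 Luminescent ATP content (CellTiter-Glo, 20 min at room temperature) was measured after a 40 hr, 37 °C compound exposure of HEK293 cells. AC50 values came from Hill-equation fits of qHTS concentration-response data normalized to DMSO and 100 uM tamoxifen.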
The nature of assay [4]: Cell Viability - MRC5 (AID 434; calls by dose curve;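 also: potency is read from the fitted curve at half-maximal effect; potency reflects cytotoxicity seen as loss of intracellular ATP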). The following applies: MRC5 lung fibroblast viability, qHTS. An outline of the steps:
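ATP luminescence read-out (CellTiter-Glo, 20 min RT) after 40 hr, 37 °C compound exposure of 1500 MRC5 cells/well. Data normalized to DMSO (basal) and 100 uM tamoxifen (100% inhibition); AC50 from standard Hill equation.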

A short description of assay [5]: Cell Viability - SK-N-SH (AID 435; calls by dose curve;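 also: potency is read from the fitted curve at half-maximal effect; compound exposure lasted 40 h at 37 °C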). As to conditions: SK-N-SH neuroblastoma cell viability qHTS. In a few lines: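 CellTiter-Glo ATP luminescence, 20 min RT read; cells pre-plated 5 hr, compound 40 hr at 37 °C, 1500 cells/well, complete medium. Normalized DMSO = 0, 100 uM tamoxifen = 100% inhibition; Hill-fit AC50.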
The target in assay [6] is Mitogen-activated protein kinase 10 (Mus musculus) (UniProt Q61831). Kind of assay: JNK3 AlphaScreen Assay (AID 530; active = well fitted curve in either direction with a large enough effect, not every such curve was filed as active;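 also: kinase came from lysate of stimulated human HepG2 cells; signal reports phosphorylation of biotinylated GST-cJun 1-79 at Ser73 with 10 µM ATP; % is scaled to controls: 0 for no effect and ±100 for the full control effect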). The following applies: JNK3 lysate, c-Jun phosphorylation; series mostly up to 57.1 µM. In a few lines: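 Activity was read by AlphaScreen after JNK3-containing HepG2 lysate (cytokine pre-activated) phosphorylated biotinylated GST-cJun with 10 uM ATP at room temperature. Phospho-Ser73 cJun antibody with Protein-A acceptor beads provided detection.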
For orientation: Bead proximity is the source of the signal in Alpha formats.

The nature of assay [7]: Cell Viability - N2a (AID 540).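 Also: cells exposed to compound for 40 h at 37 °C; nearly all actives have a fitted effect of over 45% in size.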 Also: potency is read from the fitted curve at half-maximal effect.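 As to activity change, negative = cytotoxicity: plate controls were DMSO alone for no effect and tamoxifen control for full effect.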 The following applies: N2a mouse neuroblastoma cell viability; activity change, negative = cytotoxicity: at 92.2 µM (top of the series). An outline of the steps: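 Cytotoxicity was scored as loss of cellular ATP in N2a cells, a mouse neuroblastoma line. Compounds are applied in a qHTS concentration series for 40 hr at 37 °C.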
Assay [8] can be described thus: Cell Viability - NIH 3T3 (AID 541). Also: nearly all actives have a fitted effect of over 25% in size. Also: potency is read from the fitted curve at half-maximal effect.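 As to activity change, negative = cytotoxicity: plate controls were DMSO alone for no effect and tamoxifen positive control for full effect.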 As to conditions: NIH 3T3 cell viability, qHTS; activity change, negative = cytotoxicity: at 92.2 µM (top of the series). In a few lines:
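Cells seeded at 1000/well, rested 5 hr at 37 °C, then dosed and incubated 40 hr at 37 °C. CellTiter-Glo added, 20 min room temperature, luminescence read. AC50 by Hill fit.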

The nature of assay [9]: Cell Viability - H-4-II-E (AID 543). Also: nearly all actives have a fitted effect of over 35% in size. Also: potency is read from the fitted curve at half-maximal effect. The following applies: H-4-II-E rat hepatoma viability; series mostly up to 92.2 µM. In a few lines:
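Cells seeded at 1500 per well and rested 5 hr; compounds added; 40 hr incubation at 37 °C; CellTiter-Glo added, 20 min at room temperature; luminescence read. Hill-equation fits gave AC50.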

A short description of assay [10]: Cell Viability - SH-SY5Y (AID 544). Also: nearly all actives have a fitted effect of over 55% in size. Also: potency is read from the fitted curve at half-maximal effect. The following applies: SH-SY5Y neuroblastoma cell viability; series mostly up to 92.2 µM. In a few lines: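 Cells were plated at 1500 per well and allowed 5 hr at 37 °C. Compounds were added across a concentration range and incubated 40 hr at 37 °C. CellTiter-Glo was added for 20 min at room temperature before luminescence reading.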

A short description of assay [11]: Cell Viability - Renal Proximal Tubule (AID 545). Also: nearly all actives have a fitted effect of over 40% in size. Also: potency is read from the fitted curve at half-maximal effect.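 As to activity change, negative = cytotoxicity: 0% = DMSO only and -100% = 100 µM tamoxifen.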 The following applies: renal proximal tubule cells viability; activity change, negative = cytotoxicity: at 91.7 µM (top of the series). An outline of the steps:
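Rat kidney proximal tubule cells, freshly isolated; 1000 cells/well, 5 hr settle, compound 40 hr 37 °C. CellTiter-Glo 20 min RT, luminescence read. AC50 by standard Hill fit.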

Assay [12] can be described thus: Cell Viability - Mesenchymal (AID 546).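 Also: cells exposed to compound for 40 hours before reading.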 Also: potency is read from the fitted curve at half-maximal effect.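 As to activity change, negative = cytotoxicity: 0% = DMSO only and -100% = 100 µM tamoxifen.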 As to conditions: mesenchymal cells viability, qHTS; series mostly up to 91.7 µM. In a few lines:
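Human renal mesenchymal cells (glomerulus-derived), 1000 cells/well, 5 hr 37 °C pre-incubation; compound 40 hr, 37 °C; CellTiter-Glo, 20 min RT; luminescence; AC50 via Hill equation.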

Assay [13] is described as follows: NFAT Signaling Pathway (AID 444; active = well fitted curve in either direction with a large enough effect, not every such curve was filed as active;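 also: carbachol stimulus at about its EC50 of 1 µM final; % is scaled to controls: 0 for no effect and ±100 for the full control effect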). As to conditions: Jurkat NFAT-bla M1, carbachol, beta-lactamase ratio, 5 h; at 38 µM (top of the series) unless noted. An outline of the steps: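 Jurkat cells with NFAT-driven β-lactamase reporter and co-expressed M1 receptor, stimulated with carbachol (final 1 uM, ~EC50), compound titration, 5 h at 37 °C. CCF4 loaded 1 h at RT; 460/530 nm ratio gave %activity and AC50.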

A short description of assay [14]: Stat Signaling Pathway (AID 446; active = well fitted curve in either direction with a large enough effect, not every such curve was filed as active;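 also: ME-180 cervical cancer cells given 40 pM IL-6 alongside compound; SIE-controlled beta-lactamase reporter measured as 460/530 nm FRET emission ratio; % is scaled to controls: 0 for no effect and ±100 for the full control effect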). The following applies: ME-180 (cervical carcinoma) SIE beta-lactamase reporter, IL-6 stimulated, 5 h; at 38 µM (top of the series) unless noted. In a few lines:
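FRET read-out (405 nm excitation, 460/530 nm emission) of a beta-lactamase reporter under a STAT-inducible element in ME-180 cervical carcinoma cells. Cells with compound receive 40 pM IL-6 for 5 h. Values are normalised to AC90 stimulation and AC90 JAK-inhibitor controls.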

For assay [15], the target named is Glucocorticoid receptor (Homo sapiens) (UniProt P04150). Kind of assay: GR-EFC Redistribution (AID 451; calls by dose curve; also: potency is read from the fitted curve at half-maximal effect). The following applies: CHO-K1 GR-EFC translocation, beta-gal luminescence, 2 h. An outline of the steps: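 CHO-K1 cells expressing nuclear EA and GR-ED fragments of b-gal; compounds titrated up to 46 uM final, 2 h at 37 C. GR nuclear translocation read as complemented b-gal luminescence after 1 h RT detection.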
Glucocorticoid receptor (Homo sapiens), sequence (P04150 whole entry, looked up, the tested form may be a part): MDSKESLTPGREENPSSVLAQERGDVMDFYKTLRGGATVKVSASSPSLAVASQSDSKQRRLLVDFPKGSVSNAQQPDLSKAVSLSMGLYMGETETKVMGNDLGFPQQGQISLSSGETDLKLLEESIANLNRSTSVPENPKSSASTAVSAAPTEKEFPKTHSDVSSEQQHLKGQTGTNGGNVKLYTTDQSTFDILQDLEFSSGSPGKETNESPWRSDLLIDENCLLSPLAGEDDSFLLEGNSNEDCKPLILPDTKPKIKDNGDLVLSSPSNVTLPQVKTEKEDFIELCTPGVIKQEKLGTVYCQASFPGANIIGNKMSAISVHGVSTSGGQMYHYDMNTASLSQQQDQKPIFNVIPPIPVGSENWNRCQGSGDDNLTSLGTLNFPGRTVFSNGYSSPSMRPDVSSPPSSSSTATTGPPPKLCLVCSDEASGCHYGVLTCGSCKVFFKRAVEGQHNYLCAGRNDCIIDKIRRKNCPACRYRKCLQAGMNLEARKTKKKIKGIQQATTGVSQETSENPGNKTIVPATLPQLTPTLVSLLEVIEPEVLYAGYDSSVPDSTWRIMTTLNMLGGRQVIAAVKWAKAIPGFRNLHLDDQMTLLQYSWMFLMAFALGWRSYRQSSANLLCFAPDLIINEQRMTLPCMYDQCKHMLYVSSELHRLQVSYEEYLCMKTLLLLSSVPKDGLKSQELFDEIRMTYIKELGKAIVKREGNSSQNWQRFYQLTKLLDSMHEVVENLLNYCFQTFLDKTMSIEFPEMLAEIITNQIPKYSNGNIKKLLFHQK

Assay [16] shares this target. In words: GR-GFP Redistribution (AID 450;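 active = compounds whose dose series gives a full or clear partial fitted curve of increased nuclear translocation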; also: potency is read from the fitted curve at half-maximal effect). The following applies: U2OS GR-GFP nuclear translocation, laser cytometry, 2 h.
Assay [17] deals with 3',5'-cyclic-AMP phosphodiesterase 4B (Homo sapiens) (UniProt Q07343). In words: qHTS Assay for Inhibitors of PDE-IV (AID 607; active = well fitted activation curve with a large enough effect in the main read-out, with a control signal flat, not every such curve was filed as active; also: % of control where 0% means no effect). The following applies: HEK293 ACTOne CNG channel cells, membrane potential fluorescence; series mostly up to 22.9 µM. An outline of the steps: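 Cell-based read-out of cAMP via a modified cyclic nucleotide-gated channel and membrane potential dye (535/590 nm) in HEK293 cells expressing PDE4 endogenously. Compounds tested up to 22.9 uM final; 100 uM RO 20-1724 reference.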
3',5'-cyclic-AMP phosphodiesterase 4B (Homo sapiens), sequence (Q07343 whole entry, looked up): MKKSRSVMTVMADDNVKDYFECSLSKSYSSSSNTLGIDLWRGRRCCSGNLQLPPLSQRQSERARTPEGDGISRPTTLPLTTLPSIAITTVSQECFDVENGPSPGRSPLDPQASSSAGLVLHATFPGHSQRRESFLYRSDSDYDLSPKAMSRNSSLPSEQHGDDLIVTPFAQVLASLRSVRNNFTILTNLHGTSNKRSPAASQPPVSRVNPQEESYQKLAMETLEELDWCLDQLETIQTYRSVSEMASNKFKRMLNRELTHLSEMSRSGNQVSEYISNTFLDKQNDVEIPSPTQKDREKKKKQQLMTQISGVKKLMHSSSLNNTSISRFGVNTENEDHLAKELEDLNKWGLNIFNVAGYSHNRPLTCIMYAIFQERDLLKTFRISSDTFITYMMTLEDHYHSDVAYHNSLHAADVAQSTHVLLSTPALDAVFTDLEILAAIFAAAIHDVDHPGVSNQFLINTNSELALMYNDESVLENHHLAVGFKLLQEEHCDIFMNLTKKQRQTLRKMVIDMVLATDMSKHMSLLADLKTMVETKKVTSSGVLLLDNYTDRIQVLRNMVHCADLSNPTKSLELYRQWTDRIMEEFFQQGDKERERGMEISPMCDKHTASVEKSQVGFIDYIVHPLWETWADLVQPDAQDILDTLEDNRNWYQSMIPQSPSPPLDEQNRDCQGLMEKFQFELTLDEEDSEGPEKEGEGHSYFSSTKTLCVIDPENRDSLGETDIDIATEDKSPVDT

Take `O=C1C2CC=CCC2C(=O)N1SC(Cl)(Cl)Cl` (centres undefined): the Potency was 54.5 µM (active) and 21.4 µM (active) in assay [1]; 4.24 µM (active) and 4.76 µM (active) in assay [2]; 26.5 µM (active) and 26.9 µM (active) in [3]; 24.9 µM (active) and 14.7 µM (active) in assay [4]; 27.7 µM (active) and 13.2 µM (active) in assay [5]; 20 µM (active) and 10 µM (active) in assay [7]. The Potency in assay [8] was 5.01 µM (active) and 2 µM (active); in [9], 7.94 µM (active) and 6.31 µM (active); in [10], 2 µM (active) and 1 µM (active); in assay [11] it was 3.98 µM (active) and 3.16 µM (active); in assay [12], 25.1 µM (active) and 20 µM (active). In addition, the compound was called inactive in [6].
Consider `S=C=S`, for which the Potency in [1], in [2], in assay [3], in assay [4] and in [5] was greater than 92 µM throughout. In addition, in assay [6], the outcome was inactive. For the same compound, the Potency result in [7], in assay [8], in assay [9], in [10], in assay [11] and in [12] was “inactive” throughout.
`O=CC=O`: the Potency was greater than 92 µM in assay [1]; greater than 92 µM in assay [2]; greater than 92 µM in [3]; greater than 92 µM in assay [4]; greater than 92 µM in assay [5]; 12.6 µM (active) in assay [8]. In [6], the call was inactive. Further, the Potency entry in assay [7], in assay [9], in assay [11] and in assay [12] was “inactive” in each case.
Consider `CC(C)Nc1ccc(Nc2ccccc2)cc1`, for which the Potency in assay [2] is 22.8 µM (active); in [5] it was 40.5 µM (active); in assay [9], 25.1 µM (active); in assay [10], 10 µM (active). Further, the activity change, negative = cytotoxicity in assay [7] was -116% (active); in assay [8], -150% (active).
Regarding `CCOC(=O)c1ccccc1C(=O)OCC`, the Potency in assay [1], in assay [2], in assay [3], in assay [4] and in assay [5] was greater than 92 µM each time. The result in assay [6] was inactive. Besides, the Potency entry in assay [7], in assay [8], in assay [9], in assay [10], in assay [11] and in assay [12] was “inactive” throughout.
In the case of `CN1[C@@H]2CC[C@H]1CC(OC1c3ccccc3CCc3ccccc31)C2` (some centres undefined), the activity change, negative = inhibition in assay [13] is -67.9% [at 17.2 µM] (active). Besides, the activity, negative = inhibition in assay [14] was 5.86% [at 17.2 µM]. Besides, the Potency in [15] was greater than 20.6 µM. In addition, the result in assay [6] was inactive.
With `O=[N+]([O-])c1ccc(F)c([N+](=O)[O-])c1`, the Potency in assay [1] is 59.9 µM (active); in assay [2], 8.96 µM (active); in [4], greater than 92 µM; in assay [5] it was 45.7 µM (active); in [10], 25.1 µM (active). In [6], the result was inactive. The activity change, negative = cytotoxicity in assay [8] was -151% (active). In [12], the Potency entry was “inactive”.
For the compound `O=[N+]([O-])c1ccccc1`, the Potency in assay [1], in assay [2], in assay [3], in [4] and in assay [5] was greater than 92 µM in each case. For the same compound, in assay [6], the compound was classed as inactive. The Potency result in assay [7], in [8], in [9], in assay [10], in assay [11] and in assay [12] was “inactive” in each case.
`C[C@]12CCC(=O)C[C@@H]1CC[C@@H]1[C@@H]2CC[C@]2(C)[C@@H](O)CC[C@@H]12`: the Potency in assay [1], in [2], in assay [4] and in assay [5] was greater than 92 µM throughout. The result in assay [6] was inactive. The Potency result in assay [7], in assay [8], in assay [10], in assay [11] and in assay [12] was “inactive” throughout.
As for `[O]=[Cd]`, the Potency in assay [1], in assay [2], in assay [3], in assay [4] and in assay [5] was greater than 92 µM in each case. Moreover, the Potency result in [7], in assay [8], in assay [9], in assay [10], in assay [11] and in assay [12] was “inactive” throughout.
As for `ClC=C(Cl)Cl`, the Potency in [1], in [2], in [3], in assay [4] and in [5] was greater than 92 µM throughout. Further, in assay [6], the compound was classed as inactive. For the same compound, the Potency entry in assay [7], in assay [8], in assay [9], in [10], in assay [11] and in assay [12] was “inactive” in each case.
With `O=C/C=C/c1ccccc1`, the Potency in [1] was greater than 92 µM; in assay [4], greater than 92 µM; in [5], greater than 92 µM; in assay [8], 12.6 µM (active). For the same compound, the result in assay [6] was inactive. In addition, the Potency entry in assay [7], in assay [9], in assay [10], in assay [11] and in assay [12] was “inactive” in each case.
Regarding `C[C@H]1CC[C@@H]2[C@@H](C)[C@H]3[C@H](C[C@H]4[C@@H]5CC=C6CC(O[C@@H]7O[C@H](CO)[C@H](O)[C@H](O[C@@H]8O[C@H](CO)[C@@H](O)[C@H](O)[C@H]8O)[C@H]7O[C@H]7O[C@@H](C)[C@H](O)[C@@H](O)[C@H]7O)CC[C@]6(C)[C@H]5CC[C@]34C)N2C1` (some centres undefined), the Potency was 35 µM (active) in assay [1]; 32.5 µM (active) in assay [2]; 39.3 µM (active) in assay [3]; 45 µM (active) in assay [4]; 24.8 µM (active) in assay [5]; 31.6 µM (active) in assay [7]. Moreover, the Potency in assay [8], in assay [9], in assay [10] and in [12] was 31.6 µM (active) in each case. The result in assay [6] was inactive. Also, the activity change, negative = cytotoxicity in assay [11] is -101% (active).
Regarding `O=C1CCO1`, the Potency in assay [1], in assay [2], in assay [3], in assay [4] and in assay [5] was greater than 92 µM throughout. Further, the compound was classed as inactive in assay [6]. The Potency entry in [7], in assay [8], in assay [9], in assay [10], in assay [11] and in [12] was “inactive” in each case.
Turning to `c1ccc2c(c1)[I+]c1ccccc1-2`, the activity change, negative = inhibition in assay [13] is -17.4%. Besides, the Potency in assay [16] and in [15] was greater than 46 µM throughout. Besides, the result in [6] was inactive. Besides, the Potency entry in [17] is “inactive”.

(Values after PubChem BioAssay (NCATS).)
